In PubChem BioAssay:
Results filed as inconclusive are left out. The source made the active and inactive calls.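 How the source made its calls, unless noted: active means percent response above a set limit, the screen-wide mean plus 3 SD (cut at about 130% in these data); inactive means the rest.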

Experiments:
[1] = rapamycin-like changes in RPL19A-GFP expression – cell-based, S. cerevisiae, multiplex flow cytometry, primary screen (AID 1862; in the data active means percent of DMSO control GFP below about 86%;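 further: lower values mimic rapamycin by blocking the RPL19A rise seen in DMSO cells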); conditions: S. cerevisiae RPL19A-GFP strain, flow cytometry fluorescence, 3 h; at 10 µM; stronger effect = lower value
[2] = TOR pathway GLN3 branch reporter MEP2-GFP changes – S. cerevisiae, multiplex flow cytometry, primary screen (AID 1867;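 active means GFP response, as percent of the DMSO control, above the screen-wide mean plus 3 SD, about 139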;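 further: median GFP channel fluorescence of barcode-gated MEP2-GFP cells measured by flow cytometry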); conditions: S. cerevisiae MEP2-GFP strain, 3 h, at 10 µM, stronger effect = higher value, 100% means same as DMSO wells
[3] = TOR pathway RTG branch CIT2 reporter changes – S. cerevisiae, GFP fusion, multiplex flow cytometry, primary screen (AID 1870);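 further: barcoded CIT2-GFP strain pooled with four other GFP strains with rapamycin as positive control; median GFP fluorescence per well over plate mean of DMSO wells so 100% = DMSO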; conditions: S. cerevisiae CIT2-GFP expression, 3 h, at 10 µM, stronger effect = higher value
[4] = TOR pathway LAP4-GFP level changes – S. cerevisiae, multiplex flow cytometry, primary screen (AID 1873;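 active means GFP signal, as percent of the solvent control, above the screen mean plus 3 SD, about 149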); conditions: S. cerevisiae LAP4-GFP expression, 3 h, at 10 µM, stronger effect = higher value
[5] = yeast AGP1-GFP level changes, GLN3 branch – cell-based, multiplex flow cytometry, S. cerevisiae, primary screen (AID 1887;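 active means GFP signal above the screen-wide mean plus 3 SD, that is over about 124.5% of the solvent control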;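 further: AGP1-GFP fusion strain of S. cerevisiae within a five-strain barcoded multiplex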); conditions: 3 h, at 10 µM, stronger effect = higher value
[6] = reduced mouse 2C T cell binding to pMHC/ICAM-1 vesicles – MLPCN validation set, flow cytometry, LFA-1/ICAM-1 modulator project, pilot screen (AID 2523;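 active means response below a set limit, under 55% cells CD8-positive and vesicle-bound, and CD8 cells' 90th-percentile brightness under 279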;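 on vesicle binding response: mean PE anti-B7-1 fluorescence of CD8+ cells relative to row control; 100% = QL9-loaded vesicles with DMSO vehicle in the same plate row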); conditions: 2C mouse CD8+ T cells, at 7 µM, stronger effect = lower value; double positive events: measured here: CD8+/vesicle+ event percentage
[7] = target: Integrin beta-1 (Homo sapiens) + Integrin alpha-4 (Homo sapiens) (UniProt P13612+P05556); test: alpha4beta1 integrin LIBS antibody binding reduction – U937 cells, HUTS-21 mAb, flow cytometry, validation set, VLA-4 allosteric modulator project, pilot screen (AID 2674;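 active means inhibition above 50%, about 3 SD of the validation set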;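 further: antibody binding induced by the VLA-4 ligand LDV present at three times its Kd; 0% = LDV ligand with antibody and no compound and 100% = antibody without LDV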); conditions: HUTS-21 LIBS mAb binding, at 6.7 µM, stronger effect = higher value, binding induced by LDV ligand
[8] = calorie-restriction mimetic ROS inhibitors, yeast – validation compound set, pilot screen (AID 2706;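 active means superoxide response below 65% of plate, a cut near 3 SD across the whole screen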;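 further: yeast exposed to compound for one week at 30 degrees C before staining; 100% = mean of all compound wells on the same plate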); conditions: S. cerevisiae aging, superoxide DHE fluorescence; at 10 µM; stronger effect = lower value
[9] = target: Beta-adrenergic receptor kinase 1 (Homo sapiens) (UniProt P25098); test: GRK2 binders displacing RNA aptamer, biochemical, validation, human GRK2, bead flow cytometry (AID 488806;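 active means aptamer binding inhibition above 30%, about 3 SD of noise from non-fluorescent compounds; inactive means inhibition at or below 30%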); conditions: bead-bound GRK2, FAM-aptamer displacement, at 10 µM, stronger effect = higher value
[10] = target: Beta-2 adrenergic receptor (Homo sapiens) (UniProt P07550); test: agonist-induced loss of surface beta2AR – cell-based, FAP fluorogen, flow cytometry, validation set, pilot screen (AID 504459;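 active means percent response above 42, roughly 3 SD of non-fluorescent test compounds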;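 further: agonist-driven loss of surface beta2AR via internalization measured by FAP dye flow cytometry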); conditions: Am2.2-beta2AR cells, at 10 µM, stronger effect = higher value
[11] = target: AP-2 complex subunit beta (Homo sapiens) (UniProt P63010); test: beta-arrestin/AP2 interaction blockers – biochemical, validation set, GST-AP2 beads, flow cytometry, pilot screen (AID 504541;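 active means inhibition above 54%, about 3 SD of non-fluorescent compounds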;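 further: AP2 carries R879A mutation and is captured from E. coli lysate; bead-bound FITC arrestin peptide fluorescence measuring arrestin peptide binding to AP2; 0% = DMSO wells and 100% = excess unlabeled arrestin peptide control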); conditions: FITC arrestin peptide, at 10 µM, stronger effect = higher value, AP2 beta2 appendage fragment, R879A mutant
[12] = cytosolic pH regulators acting via V-ATPase – S. cerevisiae, pHLuorin, HTS validation (AID 504600; in the data active means response above about 15%;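 further: plate controls were DMSO for no effect and reference compound for full effect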); conditions: V-ATPase proton transport, at 10 µM, stronger effect = higher value
[13] = system: anti-desmoglein-3 scFv antibody binding to human DSG3; test: blockers of pathogenic pemphigus antibody–desmoglein-3 binding – biochemical, validation compound set, bead-based, flow cytometry, pilot screen (AID 588368;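 active means binding below the plate cutoff, the plate median minus 3 SD, with a reading above zero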;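 further: signal is the median channel fluorescence of bead-bound GFP antibody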); conditions: Protein G beads, DSG3-Fc, scFv-GFP binding, at 10 µM, stronger effect = lower value
[14] = Nile Red efflux blockade in pump-expressing yeast – validation compound set, multiplex, phenotypic, pilot screen (AID 588506;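 active means efflux inhibition above 0.42, the validation set average plus 4 SD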;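 further: Nile Red retained in cells so higher fluorescence means more efflux inhibition; 0 = negative control wells and 1 = enniatin B 25 µM full block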); conditions: S. cerevisiae pump-expressing triplex, Nile Red efflux flow cytometry; at 10 µM; stronger effect = higher value; the pumps come from Candida albicans
[15] = target: ATP-binding cassette sub-family B member 6 (Homo sapiens) (UniProt Q9NP58); test: blockers of ABCB6-driven porphyrin uptake – K562-ABCB6 cells, flow cytometry, validation set, pilot screen (AID 588550;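 active means inhibition above the screen-wide mean plus 3 SD, about 51%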;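 further: 0% = DMSO wells and 100% = benzethonium chloride 70 µM positive control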); conditions: K562-ABCB6 porphyrin accumulation, 1 h, at 10 µM, stronger effect = higher value
[16] = AML differentiation inducers, ER-HoxA9 marrow cells – cell-based, GFP/MAC1 double positive, flow cytometry, validation set, primary screen (AID 588685;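 active means differentiation response of at least 50%, scaled between solvent and reference control, from cells with both markers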;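 further: compound exposure lasts four days before antibody staining and flow analysis; 0% = DMSO wells and 100% = 5 µM fulvestrant positive control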); conditions: stronger effect = higher value, normalized: vehicle 0, fulvestrant 100

Chain of AP-2 complex subunit beta (Homo sapiens) (P63010 whole entry, looked up, the tested form may be a part, one chain of several): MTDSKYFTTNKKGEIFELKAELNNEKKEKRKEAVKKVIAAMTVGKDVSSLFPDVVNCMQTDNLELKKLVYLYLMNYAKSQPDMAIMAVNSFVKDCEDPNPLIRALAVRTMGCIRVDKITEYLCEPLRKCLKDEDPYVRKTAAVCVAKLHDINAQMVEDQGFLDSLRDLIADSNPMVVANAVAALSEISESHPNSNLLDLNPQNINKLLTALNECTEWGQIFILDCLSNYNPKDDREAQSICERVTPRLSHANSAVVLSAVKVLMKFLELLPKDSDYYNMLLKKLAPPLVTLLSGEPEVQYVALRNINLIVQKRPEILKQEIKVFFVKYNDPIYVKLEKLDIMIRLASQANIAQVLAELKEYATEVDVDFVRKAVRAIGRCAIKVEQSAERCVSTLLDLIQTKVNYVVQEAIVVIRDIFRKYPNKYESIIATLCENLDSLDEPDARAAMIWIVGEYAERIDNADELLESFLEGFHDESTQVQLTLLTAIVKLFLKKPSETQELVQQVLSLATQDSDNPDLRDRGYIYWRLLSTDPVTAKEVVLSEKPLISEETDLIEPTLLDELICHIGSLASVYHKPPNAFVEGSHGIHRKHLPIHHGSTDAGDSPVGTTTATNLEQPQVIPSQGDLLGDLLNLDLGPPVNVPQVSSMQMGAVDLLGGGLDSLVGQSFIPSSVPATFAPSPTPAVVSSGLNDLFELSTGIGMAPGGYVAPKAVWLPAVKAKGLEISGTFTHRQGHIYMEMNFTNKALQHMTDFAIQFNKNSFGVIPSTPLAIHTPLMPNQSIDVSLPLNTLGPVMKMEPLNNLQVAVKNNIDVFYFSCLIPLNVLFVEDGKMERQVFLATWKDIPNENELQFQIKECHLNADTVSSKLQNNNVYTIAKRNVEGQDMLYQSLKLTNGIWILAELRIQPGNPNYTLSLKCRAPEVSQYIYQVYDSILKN
Chain of ATP-binding cassette sub-family B member 6 (Homo sapiens) (Q9NP58 whole entry, looked up): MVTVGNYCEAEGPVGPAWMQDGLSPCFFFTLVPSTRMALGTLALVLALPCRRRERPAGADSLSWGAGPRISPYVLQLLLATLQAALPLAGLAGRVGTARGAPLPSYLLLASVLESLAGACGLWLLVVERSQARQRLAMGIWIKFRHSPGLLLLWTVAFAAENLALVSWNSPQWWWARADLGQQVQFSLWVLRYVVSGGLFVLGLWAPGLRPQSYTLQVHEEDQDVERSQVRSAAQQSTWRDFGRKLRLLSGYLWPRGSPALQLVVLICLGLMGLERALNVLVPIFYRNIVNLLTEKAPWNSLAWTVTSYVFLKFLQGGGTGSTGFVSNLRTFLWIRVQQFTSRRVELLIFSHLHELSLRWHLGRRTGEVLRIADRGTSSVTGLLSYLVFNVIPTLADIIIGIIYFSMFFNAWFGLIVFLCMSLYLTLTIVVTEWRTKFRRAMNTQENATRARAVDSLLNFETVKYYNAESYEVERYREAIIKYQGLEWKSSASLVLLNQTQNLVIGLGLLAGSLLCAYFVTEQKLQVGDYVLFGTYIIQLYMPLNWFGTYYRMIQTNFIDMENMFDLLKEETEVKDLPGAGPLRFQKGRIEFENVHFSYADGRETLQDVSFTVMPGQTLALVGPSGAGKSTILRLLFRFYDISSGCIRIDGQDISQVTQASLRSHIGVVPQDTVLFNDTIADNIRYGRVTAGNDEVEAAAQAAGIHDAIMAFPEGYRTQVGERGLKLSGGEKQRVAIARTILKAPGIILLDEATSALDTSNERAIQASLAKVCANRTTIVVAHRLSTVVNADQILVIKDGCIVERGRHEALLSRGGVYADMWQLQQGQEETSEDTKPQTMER
Chain of Beta-adrenergic receptor kinase 1 (Homo sapiens) (P25098 whole entry, looked up): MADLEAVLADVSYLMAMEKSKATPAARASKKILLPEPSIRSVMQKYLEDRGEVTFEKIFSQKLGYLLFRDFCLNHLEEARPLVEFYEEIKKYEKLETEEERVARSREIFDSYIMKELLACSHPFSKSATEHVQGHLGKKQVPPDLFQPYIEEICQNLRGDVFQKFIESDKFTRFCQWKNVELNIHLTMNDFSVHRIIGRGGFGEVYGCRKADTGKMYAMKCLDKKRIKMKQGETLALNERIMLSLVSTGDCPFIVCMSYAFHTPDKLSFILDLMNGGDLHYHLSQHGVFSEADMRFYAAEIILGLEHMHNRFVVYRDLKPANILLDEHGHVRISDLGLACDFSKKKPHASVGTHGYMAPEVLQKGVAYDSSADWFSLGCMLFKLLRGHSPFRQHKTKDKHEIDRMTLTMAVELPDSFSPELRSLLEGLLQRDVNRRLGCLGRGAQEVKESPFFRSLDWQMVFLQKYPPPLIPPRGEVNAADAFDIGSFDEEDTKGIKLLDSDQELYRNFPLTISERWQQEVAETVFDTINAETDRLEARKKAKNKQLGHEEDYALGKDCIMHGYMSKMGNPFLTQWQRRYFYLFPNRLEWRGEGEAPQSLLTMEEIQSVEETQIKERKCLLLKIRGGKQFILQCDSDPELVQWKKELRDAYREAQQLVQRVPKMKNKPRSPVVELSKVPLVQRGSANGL
Chain of Beta-2 adrenergic receptor (Homo sapiens) (P07550 whole entry, looked up): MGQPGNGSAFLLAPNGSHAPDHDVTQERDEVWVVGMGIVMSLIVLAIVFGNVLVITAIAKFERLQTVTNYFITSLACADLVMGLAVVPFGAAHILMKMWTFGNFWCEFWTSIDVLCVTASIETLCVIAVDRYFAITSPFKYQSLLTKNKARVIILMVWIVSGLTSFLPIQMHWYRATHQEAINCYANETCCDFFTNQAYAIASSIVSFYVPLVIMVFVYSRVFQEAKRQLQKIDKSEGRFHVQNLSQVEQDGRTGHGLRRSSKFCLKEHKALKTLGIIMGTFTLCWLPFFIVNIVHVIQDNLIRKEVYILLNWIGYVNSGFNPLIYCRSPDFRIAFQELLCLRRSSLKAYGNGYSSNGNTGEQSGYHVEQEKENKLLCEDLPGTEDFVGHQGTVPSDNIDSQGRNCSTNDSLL
Chain of Integrin beta-1 (Homo sapiens) + Integrin alpha-4 (Homo sapiens) (P05556 whole entry, looked up): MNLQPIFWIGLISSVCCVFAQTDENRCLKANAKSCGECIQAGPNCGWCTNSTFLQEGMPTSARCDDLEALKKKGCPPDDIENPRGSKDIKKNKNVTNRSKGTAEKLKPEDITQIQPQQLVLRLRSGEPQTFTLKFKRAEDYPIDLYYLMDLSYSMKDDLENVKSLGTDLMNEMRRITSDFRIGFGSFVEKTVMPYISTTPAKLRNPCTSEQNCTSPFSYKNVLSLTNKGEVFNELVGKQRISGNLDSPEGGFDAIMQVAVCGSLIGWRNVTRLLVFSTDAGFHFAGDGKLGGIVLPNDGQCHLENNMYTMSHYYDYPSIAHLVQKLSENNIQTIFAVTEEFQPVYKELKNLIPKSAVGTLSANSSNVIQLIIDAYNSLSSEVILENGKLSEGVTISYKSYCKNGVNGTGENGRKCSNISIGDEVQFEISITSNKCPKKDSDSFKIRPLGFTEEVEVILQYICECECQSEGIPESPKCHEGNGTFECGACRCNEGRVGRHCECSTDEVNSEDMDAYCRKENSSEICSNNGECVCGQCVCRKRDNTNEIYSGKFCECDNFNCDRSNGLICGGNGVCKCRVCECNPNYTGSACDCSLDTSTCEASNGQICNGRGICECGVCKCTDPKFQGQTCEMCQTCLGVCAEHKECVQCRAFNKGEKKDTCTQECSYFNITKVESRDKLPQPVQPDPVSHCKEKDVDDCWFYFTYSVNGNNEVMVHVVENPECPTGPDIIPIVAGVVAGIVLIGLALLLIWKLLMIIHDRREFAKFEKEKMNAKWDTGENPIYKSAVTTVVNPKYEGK
Chain of Integrin beta-1 (Homo sapiens) + Integrin alpha-4 (Homo sapiens) (P13612 whole entry, looked up): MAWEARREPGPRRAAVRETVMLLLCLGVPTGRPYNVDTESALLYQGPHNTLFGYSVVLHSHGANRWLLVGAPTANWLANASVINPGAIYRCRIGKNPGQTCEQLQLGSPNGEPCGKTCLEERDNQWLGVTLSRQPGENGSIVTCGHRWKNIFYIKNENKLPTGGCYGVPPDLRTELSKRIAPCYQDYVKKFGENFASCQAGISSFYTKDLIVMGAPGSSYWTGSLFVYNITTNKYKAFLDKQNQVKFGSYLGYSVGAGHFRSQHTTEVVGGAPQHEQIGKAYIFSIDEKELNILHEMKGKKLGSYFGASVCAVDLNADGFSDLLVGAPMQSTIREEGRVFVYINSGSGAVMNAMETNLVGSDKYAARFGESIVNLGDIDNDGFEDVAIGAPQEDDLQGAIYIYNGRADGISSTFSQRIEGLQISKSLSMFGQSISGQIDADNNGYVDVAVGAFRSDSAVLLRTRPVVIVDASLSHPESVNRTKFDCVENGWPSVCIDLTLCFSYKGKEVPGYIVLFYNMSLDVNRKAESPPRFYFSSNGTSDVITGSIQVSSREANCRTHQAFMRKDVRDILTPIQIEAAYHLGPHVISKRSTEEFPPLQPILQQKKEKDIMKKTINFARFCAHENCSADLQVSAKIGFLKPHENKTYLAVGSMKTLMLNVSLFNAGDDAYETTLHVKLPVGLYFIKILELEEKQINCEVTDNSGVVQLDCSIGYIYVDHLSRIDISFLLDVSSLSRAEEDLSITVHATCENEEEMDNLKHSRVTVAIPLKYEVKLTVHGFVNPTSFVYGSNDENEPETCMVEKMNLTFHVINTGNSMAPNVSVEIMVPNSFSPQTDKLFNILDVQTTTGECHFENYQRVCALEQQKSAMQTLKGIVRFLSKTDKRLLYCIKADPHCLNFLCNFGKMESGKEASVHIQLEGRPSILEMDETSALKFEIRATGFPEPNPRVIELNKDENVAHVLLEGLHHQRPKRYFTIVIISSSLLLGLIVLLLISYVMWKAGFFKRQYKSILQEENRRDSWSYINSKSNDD

With `O=C1Cc2ccccc2C(c2ccccc2)N1` (stereo not drawn) the percent of DMSO control GFP [1] was 98.8% (inactive), the GFP response vs DMSO [2] was 108% (inactive) and the percent response of DMSO control [3] was 101% (inactive). The GFP response vs DMSO [4] was 90.1% (inactive), the GFP response, % of DMSO [5] was 102% (inactive) and the double positive events [6] was 64.9%. The vesicle binding response [6] was 449% (inactive), the inhibition [7] was -19.1% (inactive) and the superoxide response (% of plate) [8] was 112% (inactive). For the same compound, the aptamer binding inhibition [9] was -3% (inactive), the response [10] was -4.45% (inactive) and the inhibition [11] was 56.3% (active). For the same compound, the response [12] was -7.51% (inactive), the binding (% of control) [13] was 95.9% (inactive) and the efflux inhibition (fraction of control) [14] was 0.11 (inactive). The inhibition [15] was 9% (inactive) and the differentiation response [16] was 53% (active).

For `CCOc1ccc(NC2OC(C)C(O)C(O)C2O)c([N+](=O)[O-])c1` (stereo not drawn), the percent of DMSO control GFP [1] was 101% (inactive), the GFP response vs DMSO [2] was 104% (inactive) and the percent response of DMSO control [3] was 97.8% (inactive). The GFP response vs DMSO [4] was 95.3% (inactive), the GFP response, % of DMSO [5] was 102% (inactive) and the double positive events [6] was 62.7%. The vesicle binding response [6] was 4580% (inactive), the inhibition [7] was -4.6% (inactive) and the superoxide response (% of plate) [8] was 102% (inactive). The aptamer binding inhibition [9] was 2% (inactive), the response [10] was 5.64% (inactive) and the inhibition [11] was -9.73% (inactive). For the same compound, the response [12] was 2.76% (inactive), the binding (% of control) [13] was 94.8% (inactive) and the efflux inhibition (fraction of control) [14] was -0.01 (inactive). For the same compound, the inhibition [15] was -10% (inactive) and the differentiation response [16] was -2.69% (inactive).

With `O=C(OCCN1CCOCC1)c1cccs1` the percent of DMSO control GFP [1] was 104% (inactive), the GFP response vs DMSO [2] was 98.3% (inactive) and the percent response of DMSO control [3] was 113% (inactive). The GFP response vs DMSO [4] was 94.7% (inactive), the GFP response, % of DMSO [5] was 103% (inactive) and the double positive events [6] was 64.9%. The vesicle binding response [6] was 260% (inactive), the inhibition [7] was -3.57% (inactive) and the superoxide response (% of plate) [8] was 88.9% (inactive). For the same compound, the aptamer binding inhibition [9] was 2% (inactive), the response [10] was -11.6% (inactive) and the inhibition [11] was -4.4% (inactive). For the same compound, the response [12] was 0.26% (inactive), the binding (% of control) [13] was 91.9% (inactive) and the efflux inhibition (fraction of control) [14] was 0.02 (inactive). The inhibition [15] was 1% (inactive) and the differentiation response [16] was 0.24% (inactive).

With `NC(=O)[C@@H]1[C@@H]2C(=O)N(c3ccc(F)cc3)C(=O)[C@@H]2[C@H]2C=Cc3ccccc3N21` the percent of DMSO control GFP [1] was 104% (inactive), the GFP response vs DMSO [2] was 105% (inactive) and the percent response of DMSO control [3] was 112% (inactive). For the same compound, the GFP response vs DMSO [4] was 100% (inactive), the GFP response, % of DMSO [5] was 102% (inactive) and the double positive events [6] was 63%. For the same compound, the vesicle binding response [6] was 126% (inactive), the inhibition [7] was -80.5% (inactive) and the superoxide response (% of plate) [8] was 103% (inactive). The aptamer binding inhibition [9] was 6% (inactive), the response [10] was 4.67% (inactive) and the inhibition [11] was -25.9% (inactive). For the same compound, the response [12] was -0.45% (inactive), the binding (% of control) [13] was 104% (inactive) and the efflux inhibition (fraction of control) [14] was -0.12 (inactive). The inhibition [15] was -37% (inactive) and the differentiation response [16] was 3.45% (inactive).

In the case of `COc1cc(CNCc2ccc(OC)c(OC)c2OC)cc(OC)c1`, the percent of DMSO control GFP [1] is reported as 105% (inactive), the GFP response vs DMSO [2] is reported as 110% (inactive) and the percent response of DMSO control [3] is reported as 105% (inactive). For the same compound, the GFP response vs DMSO [4] was 104% (inactive), the GFP response, % of DMSO [5] was 112% (inactive) and the double positive events [6] was 60.7%. The vesicle binding response [6] was 178% (inactive), the inhibition [7] was 33.8% (inactive) and the superoxide response (% of plate) [8] was 106% (inactive). The aptamer binding inhibition [9] was 2% (inactive), the response [10] was -16% (inactive) and the inhibition [11] was 64.9% (active). For the same compound, the response [12] was 22.7% (active), the binding (% of control) [13] was 102% (inactive) and the efflux inhibition (fraction of control) [14] was 0 (inactive). For the same compound, the inhibition [15] was 1% (inactive) and the differentiation response [16] was -11.9% (inactive).

In the case of `CN1CCN(C2=Nc3ccccc3Oc3ccc(Cl)cc32)CC1`, the percent of DMSO control GFP [1] is reported as 101% (inactive), the GFP response vs DMSO [2] is reported as 115% (inactive) and the percent response of DMSO control [3] is reported as 111% (inactive). The GFP response vs DMSO [4] was 79.8% (inactive), the GFP response, % of DMSO [5] was 100% (inactive) and the double positive events [6] was 61.6%. The vesicle binding response [6] was 223% (inactive), the inhibition [7] was 4.52% (inactive) and the superoxide response (% of plate) [8] was 112% (inactive). The aptamer binding inhibition [9] was -9% (inactive), the response [10] was -6.79% (inactive) and the inhibition [11] was -13.5% (inactive). The response [12] was 0.86% (inactive), the binding (% of control) [13] was 109% (inactive) and the efflux inhibition (fraction of control) [14] was 0.19 (inactive). The inhibition [15] was 14% (inactive) and the differentiation response [16] was -0.82% (inactive).

For `COc1cc(OC)c(-c2nc3cnccc3n2C)cc1OC`, the percent of DMSO control GFP [1] was 104% (inactive), the GFP response vs DMSO [2] was 100% (inactive) and the percent response of DMSO control [3] was 115% (inactive). The GFP response vs DMSO [4] was 103% (inactive), the GFP response, % of DMSO [5] was 102% (inactive) and the double positive events [6] was 61.8%. The vesicle binding response [6] was 192% (inactive), the inhibition [7] was -4.6% (inactive) and the superoxide response (% of plate) [8] was 97% (inactive). The aptamer binding inhibition [9] was 0% (inactive), the response [10] was -4.1% (inactive) and the inhibition [11] was -2.31% (inactive). The response [12] was 4.97% (inactive), the binding (% of control) [13] was 97.6% (inactive) and the efflux inhibition (fraction of control) [14] was -0.01 (inactive). The inhibition [15] was -11% (inactive) and the differentiation response [16] was 3.18% (inactive).

For `O=C(O)CCCNc1ccc(S(=O)(=O)Nc2ccccc2C(=O)O)cc1C(=O)O`, the percent of DMSO control GFP [1] was 105% (inactive), the GFP response vs DMSO [2] was 94.1% (inactive) and the percent response of DMSO control [3] was 116% (inactive). For the same compound, the GFP response vs DMSO [4] was 83.5% (inactive), the GFP response, % of DMSO [5] was 97% (inactive) and the double positive events [6] was 64.9%. The vesicle binding response [6] was 187% (inactive), the inhibition [7] was 12% (inactive) and the superoxide response (% of plate) [8] was 101% (inactive). The aptamer binding inhibition [9] was 5% (inactive), the response [10] was -8.58% (inactive) and the inhibition [11] was -4.62% (inactive). The response [12] was -5.39% (inactive), the binding (% of control) [13] was 102% (inactive) and the efflux inhibition (fraction of control) [14] was -0.14 (inactive). The inhibition [15] was 17% (inactive) and the differentiation response [16] was 4.15% (inactive).

With `Cn1nc(-c2ccc(Cl)cc2)nc2c(=O)n(C)c(=O)nc1-2` the percent of DMSO control GFP [1] was 74.2% (active), the GFP response vs DMSO [2] was 138% (inactive) and the percent response of DMSO control [3] was 74.4% (inactive). For the same compound, the GFP response vs DMSO [4] was 137% (inactive), the GFP response, % of DMSO [5] was 76.7% (inactive) and the double positive events [6] was 62.1%. For the same compound, the vesicle binding response [6] was 215% (inactive), the inhibition [7] was -12.2% (inactive) and the superoxide response (% of plate) [8] was 79.2% (inactive). The aptamer binding inhibition [9] was 45% (active), the response [10] was 17.6% (inactive) and the inhibition [11] was -4.09% (inactive). For the same compound, the response [12] was 59.4% (active), the binding (% of control) [13] was 108% (inactive) and the efflux inhibition (fraction of control) [14] was 0.12 (inactive). The inhibition [15] was -16% (inactive) and the differentiation response [16] was -4.99% (inactive).
